Sampled rows, rich in hits. Any-hit rate of the full collection: about 3.5%.
FBW7 activator – activators of human E3 ligase FBW7 | Q969H0 | AlphaScreen FBW7–phospho-cyclin E peptide binding, activator screen | normalized activity (activation), % at 26.1 µM | 650,000 compounds, 0.13% hits; in the data active = normalized activity above about 1.9%;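 note: purified mutant Fbw7 with reduced substrate affinity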
MITF inh – inhibitors of human MITF | O75030 | AlphaScreen MITF homodimerization, bead proximity signal | inhibition, % at 2.6 µM | 650,000 compounds, 0.91% hits; in the data active = inhibition above about 50%;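 note: 0% = vehicle wells with protein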
Target sequence (O75030 whole entry, looked up): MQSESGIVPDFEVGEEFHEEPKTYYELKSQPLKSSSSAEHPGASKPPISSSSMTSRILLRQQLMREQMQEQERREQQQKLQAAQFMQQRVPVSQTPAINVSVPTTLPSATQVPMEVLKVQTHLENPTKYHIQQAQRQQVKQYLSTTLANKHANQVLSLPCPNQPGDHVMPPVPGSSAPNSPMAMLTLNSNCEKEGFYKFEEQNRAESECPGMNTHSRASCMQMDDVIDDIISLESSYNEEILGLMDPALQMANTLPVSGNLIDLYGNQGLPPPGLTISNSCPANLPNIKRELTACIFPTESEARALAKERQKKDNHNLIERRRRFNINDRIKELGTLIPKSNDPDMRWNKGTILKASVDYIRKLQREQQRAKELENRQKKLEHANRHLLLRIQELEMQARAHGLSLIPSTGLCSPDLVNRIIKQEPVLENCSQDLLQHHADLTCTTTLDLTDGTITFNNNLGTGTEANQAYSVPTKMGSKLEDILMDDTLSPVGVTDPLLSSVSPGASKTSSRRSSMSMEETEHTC
TEAD-YAP inh – TEAD-YAP interaction inhibition | 640,000 compounds, 1.4% hits | HEK-TIYL cells, TEAD-Gal4/YAP UAS-luciferase luminescence | inhibition, % at 9.12 µM; in the data active = inhibition above about 32%;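 note: 0% = median of test compound wells and 100% = reference inhibitor wells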
GPR151 ag – human GPR151 activation. PathHunter beta-arrestin GPR151 cells, luminescence. 650,000 compounds, 1% hits. AID 1508602. activation, % at 11.2 µM. Q8TDV0; in the data active = activation above about 4.9%;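 note: 0% = median of compound wells and 100% = cells with positive control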
Starred values were filed as active, the others as inactive.

SMILES | FBW7 activator | MITF inh | TEAD-YAP inh | GPR151 ag
CCc1cc(=O)[nH]c(-n2nc(C)cc2NC(=O)CC2CCCC2)n1 | 0 | 32 | 58* | -2
Cc1cccnc1C(NC(=O)C1CCN(C(=O)c2ccoc2)CC1)c1cccs1 (stereo unspecified) | 0 | 24 | 0 | -1
COc1cccc(C(=O)C[n+]2cc(-c3ccc(F)cc3)n(C)c2N)c1 | 0 | 0 | 85* | -1
O=C(c1nc2ccccc2s1)C1CCN(C(=O)Cn2cnc3ccccc3c2=O)CC1 | 0 | 5 | -2 | 0
COC(=O)CNS(=O)(=O)Nc1ccc(-c2nc3ccc(C)cc3s2)cc1 | 0 | 9 | 67* | -6
CCOc1ccc2ccccc2c1C1NC(=S)NC(C)=C1C(N)=O (stereo unspecified) | 0 | -9 | -3 | 0
c1cc2c(cc1CN1CCc3nnc(C4CCCO4)n3CC1)OCCO2 (stereo unspecified) | 0 | 7 | -5 | 3
COc1ccc(C(O)C(=O)N2CCC(C(=O)Nc3ccc4[nH]ncc4c3)C2)cc1 (stereo unspecified) | 0 | 12 | -5 | -1
NC(=O)c1ccc(-c2nc(NCCN3CCOCC3)c3ncn(-c4ccsc4)c3n2)cc1 | 0 | 21 | 33* | 1
Cc1ccc(S(=O)(=O)N2CCCCC2CCNC(=O)C(=O)NCc2cccs2)cc1 (stereo unspecified) | 1 | 9 | 48* | 0
O=C(CCCn1c2ccccc2c(=O)c2ccccc21)Nc1ccc2c(c1)CCC2 | 0 | -5 | 4 | 0
CCN(CC)C(=O)CSc1nc(O)c(C)c(=O)n1-c1ccccc1 | 0 | -10 | 0 | -1
Cn1c2c(c(=O)n(C)c1=O)C(C(F)(F)F)(C(F)(F)F)N=C(c1ccc(Cl)cc1)N2 | 0 | -7 | 94* | 1
COc1ccc(N2C(=O)CC(Sc3nc(C)c4ccccc4n3)C2=O)cc1 (stereo unspecified) | 1 | -4 | 53* | 0
COc1ccc(Cc2nnc(SCC(=O)Nc3ccc(C)cc3C)o2)cc1 | 1 | 3 | 2 | 1
COc1cc(/C=N/NC(=O)COc2ccc(Cl)cc2Br)ccc1O | 0 | 13 | 6 | 0
O=C1CC(N2CCCCC2)C(=O)N1c1cc(Cl)cc(Cl)c1 (stereo unspecified) | 0 | -7 | 46* | 4
Cc1ccc(-c2ncn(-c3ccc(Nc4nccc(-c5cncc(N6CCOCC6)c5)n4)cc3)n2)cn1 | 0 | 7 | 26 | -1
COc1ccc(NC(=O)c2sc(SCC(=O)Nc3nccs3)nc2N)cc1 | 0 | -8 | -56 | 0
O=C(CCl)Nc1cccc(C(F)(F)F)c1 | 0 | -2 | 34* | 0
COc1cccc2sc(Nc3nnc(-c4ccccc4Cl)o3)nc12 | 0 | 4 | 46* | 1
CC(C)Oc1ccccc1/C=C1\SC(N2CCOCC2)=NC1=O | 0 | -1 | 39* | 1
O=C(N/N=C/c1cccc(O)c1)c1cccs1 | 0 | -8 | -28 | -5
CN(C)c1ccc(C(=O)c2ccc(N(C)C)c3ccccc23)cc1 | 0 | 1 | 50* | 1
c1cc(CNc2nc(CN3CCOCC3)nc3sc4c(c23)CCC4)ccn1 | 0 | 15 | 4 | 1
SMILES | FBW7 activator | MITF inh | TEAD-YAP inh | GPR151 ag
O=C(Nc1ccc2c(c1)OCO2)c1ccc2nc(Nc3ccc(-n4ccnc4)cc3)sc2c1 | 0 | 17 | -32 | -2
Cc1cc(NC(=O)Nc2ccccc2)ccc1N1CCCCC1=O | 0 | -7 | 37* | -10
COc1cccc2sc(Nc3nnc(-c4ccccc4)o3)nc12 | 0 | 1 | 12 | -4
Nc1ccc(-c2cnn3c(NCc4ccc5c(c4)OCO5)ccnc23)cc1 | 2.5* | 7 | -66 | -1
COc1ccc(Cl)cc1/C=C1\C(=O)N(c2ccc(Cl)c(C(=O)O)c2)N=C1C | 0 | 23 | -5 | -1
COc1ccc(-c2nc3ccccc3c(=O)n2-c2nc3ccccc3n2C)cc1 | 0 | -9 | 88* | 0
Nc1nnc(SCC(=O)c2ccccc2Br)s1 | 0 | 12 | -22 | -2
CC(=O)Nc1ccc(Nc2nc(Nc3ccc4ncccc4c3)nc3c2ncn3-c2ccsc2)cc1 | 0 | 8 | 30 | 0
O=C(O)c1ccc2oc(-c3ccccc3)nc2c1 | 0 | 4 | 55* | -9
CCOc1ccc(NC(=O)CSc2nc3ccccc3c(=O)n2NC(=O)c2ccc(OC)cc2)cc1 | 0 | 7 | 54* | 2
COc1cccc(/C=N\Nc2ccccn2)c1O | -1 | 61* | -44 | -2
Nc1ncnc(N/N=C/c2cccc(Br)c2)c1[N+](=O)[O-] | 0 | 18 | 36* | -4
O=C(NCCn1ncc2c(N3CCN(c4ccccc4)CC3)ncnc21)c1ccccc1F | 0 | -12 | 48* | 0
COc1ccc(CN2CCN(C)CC2)cc1OCc1ccccc1 | 0 | 8 | -14 | 0
CC1(C)CC(N2CCCC2)=CC(=[N+]2CCCC2)C1 | 0 | 0 | 52* | 1
O=C(Cc1ccc2c(c1)OCO2)Nc1cc(Nc2ccccc2C2=NCCN2)c(Cl)cn1 | 0 | 9 | 10 | 0
c1ccc2c(Nc3nc4ncnc(Nc5ccc(N6CCOCC6)cc5)c4[nH]3)nccc2c1 | 0 | 45 | 40* | 0
O=C(CSc1nnnn1C1CC2CCC1C2)Nc1ccnc2ccccc12 (stereo unspecified) | 0 | 16 | 61* | 0
CC(C)N1CCc2c(sc(NC(=O)c3cc4ccccc4oc3=O)c2C(N)=O)C1 | 0 | 10 | 62* | 0
O=c1[nH]c2ncc(-c3ccc(O)cc3)nc2n1C1CCCCC1 | 0 | 9 | -1 | 1
CN1CCN(c2ncc(-c3ccccc3CO)n3ccnc23)CC1 | 0 | -12 | 0 | -1
Nc1cccc(-c2nc(NCCc3ccc(O)cc3)c3ncn(-c4ccsc4)c3n2)c1 | 0 | -6 | 56* | 0
Cn1cc(-c2ccc3cnc(Nc4ccc(-n5cnc(N6CCOCC6)n5)cc4)cc3c2)cn1 | 0 | 0 | 83* | 1
COc1ccc(/C=N/n2c(=O)c(C(C)(C)C)nn3cnnc23)cc1O | 0 | -8 | 0 | 2
CCCCOc1ccc(/C=C/C(=O)NCCOC)cc1 | 0 | -3 | -25 | -1
COC(=O)C1=CN(Cc2ccc(F)cc2)C=C(C(=O)OC)C1c1cccc(F)c1 | 0 | 8 | -3 | 0
Cc1cc(C(=O)N/N=C/c2ccc(O)c(O)c2O)c(C)o1 | -1 | 53* | 2 | -3
COc1ccc(-c2nc(C(N)=O)c3[nH]c(=O)n(-c4ccc(F)cc4)c3n2)cc1 | 0 | -4 | 36* | 0
CNC(=O)CN(c1cccc(Cl)c1)S(=O)(=O)c1ccc(OC)cc1 | 0 | -6 | 45* | 1
Cc1cccc(NC(=O)Cn2c(C)cc(=O)c3ccccc32)c1 | 0 | 7 | 41* | -2

Screening results as filed in PubChem BioAssay.
